# BRCT inh red: disrupts BRCA1 BRCT binding to phosphoprotein, red fluorophore readout; Potency, µM (doses to about 76.9 µM), for inactives: at the highest dose activity change, negative = inhibition, hits mostly inhibitors; 75,000 compounds, 0.03% hits; AID 892; BRCT-phosphopeptide binding, red fluorescence polarization; also: % is scaled to controls: 0 for no effect and ±100 for the full control effect
#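 Fluorescence polarization: 100 nM His-tagged BRCA1 BRCT with 100 nM TAMRA-labelled phospho-BACH1 decapeptide, phosphate buffer pH 7.3 with 150 mM NaCl, DTT, 0.01% Tween 20; 12 min RT. Binding inhibition seen as FP decrease.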
# TsaE inh: inhibitors of E. coli YjeE (TsaE). 71,000 compounds, 0.05% hits. Potency, µM. purified YjeE enzyme, qHTS inhibition assay
#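 Purified YjeE (10 uM) with BODIPY Texas Red-labeled ADP probe (2 uM); compounds pin-transferred, 15 min at room temperature. Binding inhibition read as decreased fluorescence polarization; ADP titration as control.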
# Tau fil binding: binders of human tau filaments; P10636; recombinant tau filaments, thioflavin S fluorescence, 15 h; filaments grown with octadecylsulfate alongside compound; 71,000 compounds, 2% hits; AID 596; Potency, µM (titrated, usually from 57.1 µM), without a hit: top-dose activity change, negative = inhibition;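 also: potency is read from the fitted curve at half-maximal effect; % is scaled to controls: 0 for no effect and ±100 for the full control effect; actives lower thioflavin S fluorescence by blocking filaments or displacing dye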
# Target sequence (P10636 whole entry, looked up): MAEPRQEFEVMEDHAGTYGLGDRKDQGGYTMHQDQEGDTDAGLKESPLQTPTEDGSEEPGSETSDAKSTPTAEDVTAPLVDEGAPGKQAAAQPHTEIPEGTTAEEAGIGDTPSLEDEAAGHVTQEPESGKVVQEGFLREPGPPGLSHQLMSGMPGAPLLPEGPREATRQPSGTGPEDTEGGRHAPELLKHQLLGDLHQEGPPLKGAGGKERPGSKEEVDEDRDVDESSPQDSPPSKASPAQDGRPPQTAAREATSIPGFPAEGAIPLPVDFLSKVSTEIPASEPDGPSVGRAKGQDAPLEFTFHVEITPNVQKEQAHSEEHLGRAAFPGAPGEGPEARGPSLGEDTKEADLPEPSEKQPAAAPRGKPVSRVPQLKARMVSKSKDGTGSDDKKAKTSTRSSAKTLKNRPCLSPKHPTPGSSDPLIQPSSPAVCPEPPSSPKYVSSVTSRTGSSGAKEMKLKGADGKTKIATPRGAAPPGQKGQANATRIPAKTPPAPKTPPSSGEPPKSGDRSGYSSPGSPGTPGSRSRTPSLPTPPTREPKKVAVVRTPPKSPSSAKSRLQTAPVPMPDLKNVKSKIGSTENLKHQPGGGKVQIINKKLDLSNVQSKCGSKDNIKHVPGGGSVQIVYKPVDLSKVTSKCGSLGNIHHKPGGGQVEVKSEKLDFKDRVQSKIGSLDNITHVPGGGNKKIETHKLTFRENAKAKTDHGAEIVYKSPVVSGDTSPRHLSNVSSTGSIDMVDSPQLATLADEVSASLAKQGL
#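 Thioflavine S fluorescence (ex 450, em 510 nm) reports filaments formed from 1 uM human tau plus 30 uM ODS over 15 h at 37 C (10 mM HEPES pH 7.4, 100 mM NaCl, 5 mM DTT); compounds displacing dye or blocking filaments lower signal.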
# ALOX15 inhib: 15-hLO (ALOX15) enzyme inhibition. 74,000 compounds, 1.4% hits. AID 887. purified 15hLO-1, xylenol orange hydroperoxide absorbance. P16050. Potency, µM (doses to about 57.1 µM), for inactives: at the highest dose activity change, negative = inhibition, hits mostly inhibitors; also: potency is read from the fitted curve at half-maximal effect; % is scaled to controls: 0 for no effect and ±100 for the full control effect; nearly all actives have a fitted effect of over 55% in size
#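 Purified human 15hLO-1 (40 nM final) in 25 mM Hepes pH 7.5, 0.01% Triton X-100 was preincubated with compound 15 min at room temperature, then reacted 6 min with 50 uM arachidonic acid; hydroperoxide detected by Fe-XO, 573/405 nm absorbance ratio.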
# BRCT inh green: BRCA1 BRCT-phosphoprotein interaction inhibition | P38398 | BRCA1 BRCT-phosphopeptide binding, green fluorescence polarization | Potency, µM (doses to about 76.9 µM), for the others: top-dose activity change, negative = inhibition, hits mostly inhibitors | 75,000 compounds, 0.05% hits | AID 875;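 also: potency is read from the fitted curve at half-maximal effect; plate controls were peptide without protein for full effect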
#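 Compounds were incubated for 12 min at room temperature with a complex of 100 nM fluorescein-tagged pBACH1 decapeptide and 250 nM His-tagged BRCT protein. Buffer was phosphate pH 7.3 with EDTA, DTT and Tween 20. Disruption of binding lowers the polarization signal.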
# DNA Pol III inh: inhibitors of bacterial DNA polymerase III holoenzyme; AID 603; reconstituted DNA polymerase III holoenzyme replication, biochemical; 71,000 compounds, 0.25% hits; Potency, µM (highest dose often 57.1 µM), inactives show at the top dose activity change, negative = inhibition; also: potency is read from the fitted curve at half-maximal effect; % is scaled to controls: 0 for no effect and ±100 for the full control effect
#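 Reconstituted *E. coli* holoenzyme (0.35 nM Pol III, 1 nM beta, 154 nM SSB, 2 nM primase) was preincubated with compound for 15 min at RT. Synthesis on 1.4 nM ssM13Gori ran 35 min, then was stopped with PicoGreen/EDTA and read as dsDNA fluorescence.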
# An asterisk follows results filed as active; i = inactive; ? = inconclusive; . = no result given; ! = repeats disagree; [ ] = another dose, or the depositor's remark. In the library only some 3.1% were active in any assay of this set; here they are far more common. Calls follow the shape of the dose curve; as a rule, active = well fitted curve in the direction sought with a large enough effect; inconclusive = small, poorly fitted or top-dose-only effect, or another doubt; inactive = no such curve, though single readings can be large; an effect the other way counts as inactive or inconclusive.
SMILES,BRCT inh red,TsaE inh,Tau fil binding,ALOX15 inhib,BRCT inh green,DNA Pol III inh
COc1ccc(C(=O)N2CCC3(CCN(C)CC3)CC2)cc1,-1%,i,16µM*,2%,-1%,19%
CC(=O)N1CCCc2cc(S(=O)(=O)CCC(=O)N3CCN(c4cccc(C)c4)C(C)C3)ccc21 (stereo not drawn),1%,i,8%,0%,1%,16µM*
Cc1cc(C)nc(Nc2nc(=O)c3ccccc3s2)n1,-3%,i,33%,7.9µM*,-1%,-4%
COc1cc(C2C(C#N)=C(N)Oc3cc(N(C)C)ccc32)cc2c1OCO2 (stereo not drawn),-1%,i,206%,25µM*,18%,2%
N#CCCn1c(=O)c(-c2ccccc2)nc2cnc(Oc3cccc(Cl)c3)nc21,-1%,i,-16%,-8%,-4%,0%
c1ccc(Cn2c(-c3ccco3)nc3nc4ccccc4nc32)cc1,0%,i,7.9µM*,-18%,4%,-4%
COCCNc1ncnc2ccc(-c3c(C)noc3C)cc12,-1%,i,5%,-14%,3%,-6%
N#CC1=C(N)S[C@H](C(=O)C23CC4CC(CC(C4)C2)C3)[C@H]1c1ccncc1,-3%,i,-9%,13µM*,0%,9%
COCC(C)NC(=O)NC1(C(F)(F)F)Oc2ccc(Cl)cc2O1 (stereo not drawn),0%,i,-49%,-21%,-4%,-3%
BrC(c1cccc2ccccc12)c1cccc2ccccc12,1%[15.4 µM],i,2%[11.4 µM],3%[11.4 µM],1%[15.4 µM],-5%[11.4 µM]
CC1CCC2C(=O)OC(Cc3ccccc3)CN2C1c1ccc(Br)cc1 (stereo not drawn),2%[15.4 µM],.,.,-1%[11.4 µM],-1%[15.4 µM],.
C#CCCCO/N=C1/[C@H]2O[C@@H]2[C@@H](O)[C@H]2[C@H]1CCn1c(=O)n(C)c(=O)n12,-1%[15.4 µM],.,.,8%[11.4 µM],-1%[15.4 µM],.
O=C(/C=C/c1ccc(O)c(O)c1)OCCc1ccccc1,0%,.,.,0.5µM*,-1%,.
CCC1c2ccc(C)n2CCN1C(=O)Nc1ccccc1OC (stereo not drawn),-9%,i,207%,3.2µM*,-11%,1%
COc1ccccc1-c1nc(NCc2cnc(C)cn2)c2ccccc2n1,-2%,i,?,16µM*,1%,-10%
CN(C/C=C\c1ccccc1)Cc1cccc2ccccc12,0%[34.4 µM],i,-22%[25.6 µM],1%[25.6 µM],-1%[34.4 µM],19%[25.6 µM]
CC[N+]1(C)[C@@H]2CC[C@H]1CC(OC(=O)[C@H]1CC[C@@](C(=O)OC3C[C@H]4CC[C@@H](C3)[N+]4(C)CC)(c3ccccc3)c3ccccc31)C2 (stereo partly drawn),-1%[34.4 µM],i,12%[25.6 µM],4%[25.6 µM],0%[34.4 µM],-4%[25.6 µM]
CC1=C(CCC(=O)O)c2cc3nc(cc4[nH]c(cc5[nH]c(cc1n2)c(C)c5C(C)O)c(C)c4C(C)O)C(C)=C3CCC(=O)O (stereo not drawn),-7%,.,.,-14%,-3%,.
COc1ccccc1-c1nc(NCc2ccccc2)c2ccccc2n1,-2%,i,4µM*,-2%,3%,-12%
CN(Cc1ccco1)c1nc(-c2cccnc2)nc2ccccc12,-2%,i,14%,2%,1%,-5%
COc1ccccc1CN1CC2(CCN(C(=O)c3cnccn3)CC2)C1,-1%,i,-5%,6%,-2%,-3%
NC[C@@H]1O[C@@H](O[C@H]2[C@@H](O)[C@H](O[C@@H]3[C@H](O)[C@H](N)C[C@H](N)[C@H]3O[C@@H]3O[C@@H](CO)[C@H](O)[C@H](O)[C@@H]3N)O[C@H]2CO)[C@H](N)[C@H](O)[C@@H]1O,-2%,i,-7%,6%,-2%,-3%
COc1ccccc1CNc1nc(-c2ccccc2OC)nc2ccccc12,-2%,i,4µM*,?,3%,-4%
Oc1ccc(/C=C\c2cc(O)cc(O)c2)cc1,-3%,i,32µM*!,?,-3%,3%
ICCc1ccccc1,0%,i,2%,13µM*,-5%,-5%
SMILES,BRCT inh red,TsaE inh,Tau fil binding,ALOX15 inhib,BRCT inh green,DNA Pol III inh
N[C@@H](C(=O)O)[C@@H]1C[C@H]1C(=O)O,.,i,8%,.,.,1%
Cc1nc2sc(C(=O)O)c(N)c2c2c1COC(C)(C)C2,-2%,i,5%,-28%,0%,-2%
COP(=O)(OC)OC(c1ccc(Cl)cc1)P(=O)(OC)OC (stereo not drawn),0%,.,.,?,-2%,.
CN1CCN(C2=C(Cl)C(=O)N(C3CCCCC3)C2=O)CC1,0%,i,16µM*,-14%,0%,-2%
O=[N+]([O-])c1cc(Cc2cc([N+](=O)[O-])c3cccnc3c2O)c(O)c2ncccc12,-6%[15.4 µM],i,-28%[11.4 µM],0%[11.4 µM],-4%[15.4 µM],-27%[11.4 µM]
COc1ccc(C(=O)N2CCC3(CCCN(C)C3)CC2)cc1,-1%,i,-1%,6%,-3%,11%
COc1cc(-c2ccc(N=C=O)c(OC)c2)ccc1N=C=O,1%,i,16µM*,2%,-8%,-5%
CN(C)CCNc1c2c(c(C#N)c3nc4ccccc4n13)CCCC2,-2%,i,13%,1%,-2%,2%
O=C(O)/C=C(\CC(=O)O)C(=O)O,-3%[15.4 µM],i,-3%[11.4 µM],19%[11.4 µM],0%[15.4 µM],-6%[11.4 µM]
CN1CCN(CCCN2c3ccccc3Sc3ccc(Cl)cc32)CC1,-1%,i,?,?,1%[3.08 µM],0%[25.6 µM]
CC1CCC/C(=C\Nc2ccc3c(c2)OCO3)C1=O (stereo not drawn),-1%,i,25µM*,-18%,-2%,-1%
Cc1ccc(S(=O)(=O)N[C@H]2COC(=O)C/C=C\[C@@H](C)[C@H](NS(=O)(=O)c3ccc(C)cc3)COC(=O)[C@H](C)NC(=O)C/C=C\[C@H]2C)cc1,-2%[15.4 µM],.,.,6%[11.4 µM],-2%[15.4 µM],.
CCOC(=O)c1[nH]c2ccc(OC)cc2c1NC(=O)c1ccc2c(c1)OCO2,-1%,.,.,-18%,-2%,.
O=C(c1ccccc1)c1ccc(N2CCOCC2)c(F)c1,-1%,i,-22%,32µM*,7%,6%
N#CC(C(=O)NCCc1ccccc1)c1nc2ccccc2nc1N1CCOCC1 (stereo not drawn),1%,i,2.5µM*,-7%,20%,0%
CCCn1c(-c2ccc(OC)cc2)nc2nc3ccccc3nc21,-2%,i,-25%,1%,-2%,-6%
COc1cccc(-c2nc(NCc3ccccc3OC)c3ccccc3n2)c1,-1%,i,47%,1%,0%,5%
O=C(c1cccc(F)c1)N1CCC2(CC1)CCN(c1ccccn1)CC2,1%,i,-1%,-2%,-3%,-2%
Cn1c(-c2cccc(Br)c2)cnc1NCc1cccnc1,0%,i,13%,16%,-1%,-6%
O=C(O)c1cc(Cl)cc(Cl)c1,1%,i,18%,-2%,-3%,-3%
O=C(/C=C/c1ccc(O)cc1)c1ccc(O)cc1O,1%[15.4 µM],.,.,-10%[11.4 µM],1%[15.4 µM],.
COc1ccc(OC)c(N2Cc3cc(C)c(C)cc3C2)c1,-2%,i,16µM*,-16%,-2%,-1%
O=C(Nc1nc(-c2cc3ccccc3oc2=O)cs1)c1ccco1,-2%,i,128%,-7%,1%,-20%
COc1ccc(S(=O)(=O)Nc2ccc3c(c2)OCO3)cc1OC,0%,i,25µM*,-3%,-1%,-1%
